The test system of the assay is HepG2. The assay is described as follows: GSK_TCMDC: Percent inhibition of human HepG2 cell line. Test compounds present at 10uM. It is filed as functional.
Turning to `CN1CCN(c2ccnc3ccc(NC(=O)Cc4ccc(Br)c5ccccc45)cc23)CC1`, the Inhibition amounted to 8%.
For `Cc1ccc(-c2nn3c(O)c4c(nc3c2C)CCCC4)cc1` the value was 16%; for `CCN(CCCN1CCCCC1)c1cc(C)nc(Nc2ccc(Oc3ccccc3)cc2)n1.O=C(O)C(F)(F)F`, 50%.
